Activity calls are given as the source filed them. Rule for the calls: active = hit-call score of the fitted dose curve at least 0.9, where 1 is the maximum; inactive = score below 0.9.

The nature of the assay: CCTE_Deisenroth_5AR_NBTE_acceptor: CCTE's 5alpha-reductase NanoBRET Target Engagement Assay - Autofluorescence Screen, Deisenroth Lab (AID 2284321).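 Note: compound fluorescence in the acceptor channel under 460 nm excitation flags autofluorescence artifacts.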 The settings on record: actives raise or lower the signal. Here is the method:
CCTE_Deisenroth_5AR NBTE (5alpha-reductase NanoBRET Target Engagement Assay) is a cell-based, single-readout assay that uses HEK293T, a human kidney cell line, with measurements taken at 5 hours after chemical dosing in a 384 well plate. This assay includes a primary and secondary screen as well as an autofluorscence screen.CCTE_Deisenroth_5AR NBTE_acceptor is one of four assay components measured from the CCTE_Deisenroth_5AR NBTE assay. It is designed to make measurements of resonant fluorescence generated by bioluminescent energy transfer to a target fluorophore, as detected by fluorescence intensity emission signals using spectrometry technology.Data from the assay component CCTE_Deisenroth_5AR NBTE_acceptor was analyzed into 1 assay endpoint. This assay endpoint, CCTE_Deisenroth_5AR NBTE_acceptor, was analyzed with bidirectional fitting relative to DMSO as the negative control and baseline of activity. Using a type of inducible reporter, gain or loss-of-signal activity can be used to understand changes in the acceptor fluorescence as related to 5alpha-reductase catalytic function. Furthermore, this assay endpoint can be referred to as a secondary readout, because this assay has produced multiple assay endpoints where this one serves an artifact detection function.
Chemicals from the blinded ToxCast library were diluted 1000-fold in DMSO to an assumed nominal concentration of 100 uM. Samples were scanned in three independent runs (n=3) on a multi-mode plate reader at a fixed excitation wavelength of 460 nm with emission filter set at […]. For reference, tracer was included at DMSO-solubilized concentrations of 100 uM (the top tested concentration for each test chemical) and 600 nM (the final working concentration of the tracer probe).
For orientation: In BRET a luciferase serves as donor, and the signal depends on an acceptor being close.
Take `CN(C)c1ccc(C(=C2C=CC(=[N+](C)C)C=C2)c2ccc(N(C)C)cc2)cc1`: the concentration at half-maximal activity (AC50) was 4.78 µM (active).
For the compound `CCN(CC)C(=O)c1cc(S(=O)(=O)Cc2ccccc2)c(N2CCC(c3ccccc3)CC2)cc1N(CC)CCN(C)C`, the call was inactive.
`CCCCCCCCOC(=O)c1cc(O)c(O)c(O)c1`: the AC50 was 61.4 µM (active).
On to `O=c1c(-c2ccc(O)cc2)coc2cc(O)cc(O)c12`, for which the compound was called inactive.
The same measure, in the same setting: next, `NCc1cccc(C2CCN(C(=O)c3ccc(C#Cc4ccccc4F)o3)CC2)c1`: “inactive”.
Regarding `CCN(Cc1cccc(S(=O)(=O)O)c1)c1ccc(C(=C2C=CC(=[N+](CC)Cc3cccc(S(=O)(=O)O)c3)C=C2)c2ccccc2S(=O)(=O)[O-])cc1`, the AC50 was 21.7 µM (active).
For `CCCCCCCCCCCO`, the compound was classed as inactive.
Regarding `O=c1[nH]sc2ccccc12`, the AC50 was 82.8 µM (active).
For `CN1C(=O)CC[C@H]1c1cccnc1`, the compound was called inactive.
For `COc1cc(C(=O)NC2CCN(C)CC2)ccc1Nc1ncc2c(n1)N(C1CCCC1)CC(F)(F)C(=O)N2C`, the outcome was inactive.
As for `CN(C[C@@H](CC[N+]12CCC(C3CCCCC3)(CC1)CC2)c1ccc(Cl)c(Cl)c1)C(=O)c1cc(C(F)(F)F)cc(C(F)(F)F)c1`, the AC50 was 16.1 µM (active).
As to `CO[C@H]1/C=C/O[C@@]2(C)Oc3c(C)c(O)c4c(O)c(c(/C=N/N5CCN(C)CC5)c(O)c4c3C2=O)NC(=O)/C(C)=C\C=C\[C@H](C)[C@H](O)[C@@H](C)[C@@H](O)[C@@H](C)[C@H](OC(C)=O)[C@@H]1C`, the compound was called inactive.
For the compound `CN1C(=O)N(c2ccccc2Br)Cc2cnc(Nc3ccc4c(c3)OCC(CO)O4)nc21` (centres undefined), the call was inactive.
In the case of `O=C(O)Cc1cc(I)c(Oc2ccc(O)c(I)c2)c(I)c1`, the AC50 is 14.3 µM (active).

The AC50 is the concentration at which the activity in the assay is half-maximal.

Values taken from PubChem BioAssay (EPA / NIEHS).
